Potency data for 49 molecules are collected here from PubChem BioAssay AID485364 (National Center for Advancing Translational Sciences (NCATS), 2010).

Structures are written as SMILES. About 11,000 (3.1%) of roughly 360,000 compounds were called active. Not shown: some 4% with an inconclusive outcome. Calls follow the shape of the dose curve; as a rule, active = well fitted inhibition curve with a large enough effect; inconclusive = small, poorly fitted or top-dose-only effect; inactive = no such curve, though single readings can be large or run the other way. Shown is part of a subset that was picked to be rich in actives. Entries that show only a call come without a potency.
Potency is read from the fitted curve at half-maximal effect.

For this experiment, the target named is Schistosoma mansoni thioredoxin glutathione reductase (TGR) (UniProt Q962Y6). In words: qHTS Assay for the Inhibitors of Schistosoma Mansoni Peroxiredoxins. Also: nearly all actives have a fitted effect of over 60% in size. Particulars: purified TGR, DTNB reduction, TNB absorbance 405 nm; series mostly up to 114 µM. The text has this: Schistosomiasis is a major neglected tropical disease that currently affects over 200 million. It is caused by different species of flatworms, such as Schistosoma mansoni. Over the last century, drugs to treat the disease have evolved from potassium antimonyl tartrate, artemisinin, oxamniquine, to praziquantel, with praziquantel remaining the universally-used single drug of choice over the past three decades. However, transmission rates have changed little with praziquantel, and there is evidence for the development of drug resistant parasites. Because there is currently no suitable alternative therapy available, there is an urgent need to identify new targets and drugs for schistosomiasis treatment. Thioredoxin glutathione reductase (TGR), one uniquely positioned S. mansoni enzyme, has been identified as a major component of the worms' distinct and compressed antioxidant "firewall". TGR is a multifunctional enzyme that catalyzes the interconversion between reduced and oxidized forms of both glutathione (GSH) and thioredoxins, thus making it an attractive new antiparasitic target. Recently, a quantitative high-throughput screen of the NIH Molecular Libraries Small Molecule Repository (MLSMR, ~71K at the time of the screen in 2007) was performed using an assay that targeted both TGR and peroxiredoxin2 (Prx2, an H2O2-reducing enzymatic component of the S. mansoni redox "firewall") by following the decrease of NADPH fluorescence. […] Additional mechanistic link between exogenous NO donation and parasitic injury for the oxadiazole-2-oxide class of compounds was also expanded and better defined. Although the screen addressed both TGR and Prx2, the assay required post-screen target deconvolution for further characterization of the actives. In addition, the fluorescence assay was also subject to fluorescence interference from compound library members. We have developed a 1536-well-based kinetic HTS assay to address TGR alone. The assay followed the reduction of 5, 5'-dithiobis (2-nitrobenzoic acid) (DTNB) (Ellman's reagent) by NADPH and measured the increase in absorbance at 412 nm of the reaction product, TNB. […] This assay format can be used to screen the current MLSMR collection (with >300K compounds available) to find novel TGR inhibitors. Furoxan is a good choice to serve as a positive control in the primary HTS assay.
Three microliters of reagents (100 uM NADPH and 20 nM TGR or 100 uM NADPH as no-enzyme control) were dispensed into 1,536-well black clear-bottomed plates. Compounds (23 nL) were transferred via Kalypsys pin tool equipped with 1536-pin array (10 nL slotted pins, V&P Scientific, San Diego, CA). The plates were then be incubated for 15 min at room temperature, and 1 uL aliquot of 500 uM NADPH were added, immediately followed by a 1 uL aliquot of 15 mM DTNB to start the reaction. The plate was transferred to a ViewLux high-throughput CCD imager (Perkin-Elmer, Wellesley, MA) where kinetic measurements of the TNB absorbance were acquired using a 405 excitation filter. Throughout the screen, reagent bottles and all liquid lines were made light-tight to minimize reagent degradation. All screening operations were performed on a fully integrated robotic system (Kalypsys, San Diego, CA) containing one RX-130 and two RX-90 anthropomorphic robotic arms (Staubli, Duncan, SC). Library plates were screened starting from the lowest and proceeding to the highest concentration, and a "double-dipping" step of the highest concentration was required to access higher concentrations of compounds. Vehicle-only plates, with DMSO being pin-transferred to the entire column 5-48 compound area, were inserted uniformly at the beginning and the end of each library in order to monitor for and record any shifts in the background, which can be affected by reagent dispensers or loss in enzyme activity overtime. […]
Take `CCOc1ccccc1NC(=O)CN1CCCN(Cc2cccc(Cl)c2)S1(=O)=O`: the Potency result is “inactive”.

Take `Cc1ccc(C(=O)N2CCc3cc(CNC(=O)c4ccc(Br)cc4)ccc32)cc1`: the Potency result was “inactive”.

Regarding `COc1ccc(-c2nc3ccccc3o2)cc1NC(=O)c1cc([N+](=O)[O-])ccc1N1CCOCC1`, the Potency result is “inactive”.

For the molecule `Cc1ccc2c(c1)N(C(=O)Nc1ccc(Br)cc1F)CCO2`, the Potency result was “inactive”.

For the molecule `CCOC(=O)c1cccc(NS(=O)(=O)c2cc(-c3cnc(C)o3)ccc2OC)c1`, the Potency entry is “inactive”.

Regarding `CCCN1CCN(CCCNC(=O)c2ccc3nc(Cc4ccccc4)oc3c2)CC1`, the Potency result was “inactive”.

As to `CC(C)NC(=O)C1CCC(Cn2c(=O)c3sccc3n(Cc3ccc(F)cc3)c2=O)CC1` (centres undefined), the Potency entry is “inactive”.

In the case of `Cc1ccc(N2C(=O)C3C4C=CC(CC4)C3C2=O)cc1Cl` (centres undefined), the Potency is 25.1 µM (active).

Consider `Cc1n[nH]c(=O)c2c(NC(=O)CSc3cc(Cl)ccc3Cl)oc(C)c12`, for which the Potency result was “inactive”.

As for `Cc1nn(-c2ccccc2)c(Cl)c1/C=C/C(=O)c1ccc(O)cc1`, the Potency entry is “inactive”.

Regarding `CCc1nc2cccnc2n1-c1ccc(CC(=O)Nc2c(C)cccc2C)cc1`, the Potency entry is “inactive”.

Take `O=C(COc1ccccc1F)Nc1ccc(C(=O)OCc2cc(=O)n3nc(C4CC4)sc3n2)cc1`: the Potency result is “inactive”.

Consider `Cc1cccc(-n2c(O)c(C=NC34CN5CN(CN(C5)C3)C4)c(=O)[nH]c2=O)c1`, for which the Potency was 7.94 µM (active).

On to `Cc1cccc(Cn2c(CN3CCC(C(=O)NCc4ccccc4Cl)CC3)cc3ccccc32)c1`, for which the Potency entry is “inactive”.

Regarding `Cc1ccccc1CN1CCC(CNC(=O)c2cc3ccc4cccnc4c3[nH]2)CC1`, the Potency entry was “inactive”.

Turning to `CC(C)(C)NC(=O)NCc1ccco1`, the Potency result is “inactive”.

`COC(=O)c1ccc(NC(=O)c2cc(S(=O)(=O)N3CCC(C)CC3)cn2C)cc1`: the Potency result was “inactive”.

For the molecule `CCOC(=O)C1(CCc2ccccc2)CCN(Cc2ccco2)CC1`, the Potency entry was “inactive”.

As to `Cc1ccc(CNC(=O)Cn2cnc(S(=O)(=O)N3CCCCC3)c2)o1`, the Potency result is “inactive”.

In the case of `COc1ccc(CCNc2nc(-c3ccc(Cl)cc3)cc(C(F)(F)F)n2)cc1OC`, the Potency result is “inactive”.

With `CCOc1ccc(N(CC)S(=O)(=O)N2CCCC(C(=O)Nc3ccc(C(C)=O)cc3)C2)cc1` (centres undefined), the Potency result is “inactive”.

Regarding `CCC(c1nnnn1Cc1ccco1)N(Cc1cc2cc(OC)ccc2[nH]c1=O)C1CCCCC1` (centres undefined), the Potency is 12.6 µM (active).

Regarding `COc1ccc(OCCC(=O)c2ccc(OC)cc2)cc1`, the Potency is 1.78 µM (active).

On to `O=C(CSc1nc2cc3c(cc2c(=O)n1CCC1=CCCCC1)OCO3)NCc1ccco1`, for which the Potency result was “inactive”.

Regarding `O=C(NCC12CC3CC(CC(C3)C1)C2)c1cc2nc(-c3ccccc3)cc(C(F)(F)F)n2n1`, the Potency entry was “inactive”.

Take `COc1ccc(OC)c(-c2nc(C(N)=O)c3c(n2)n(-c2ccc4c(c2)OCO4)c(=O)n3C)c1`: the Potency entry is “inactive”.

In the case of `Fc1cccc(-n2ncc3c2ncn2nc(-c4ccccc4Cl)nc32)c1`, the Potency entry was “inactive”.

On to `Cc1ccc(-c2ccc(CCC(=O)O)n2-c2ccc(C(N)=O)cc2)cc1`, for which the Potency was 12.6 µM (active).

Turning to `CCC(Sc1nnc(-c2ccc(OC)cc2)c(-c2ccc(OC)cc2)n1)C(=O)NC1CCCCC1` (centres undefined), the Potency entry was “inactive”.

Take `CCCC[C@]12Cc3cc(OC)c(OC)cc3C(O1)C1=C(CC3(CCCCC3)OC1=O)O2`: the Potency is 11.2 µM (active).

For the molecule `Cc1ccc(S(=O)(=O)N2CCN(S(=O)(=O)N3CCOCC3)CC2)cc1`, the Potency entry is “inactive”.

Consider `CCN(C(=O)CSc1ncn[nH]1)c1cccc2ccccc12`, for which the Potency result is “inactive”.

As to `COc1ccc(CNC(=O)COCc2cc(-c3cccs3)on2)cc1OC`, the Potency result was “inactive”.

Consider `O=C(Nc1ccc(C(=O)O)cc1)/C(=C\c1ccccc1)NC(=O)c1ccc(Br)cc1`, for which the Potency result was “inactive”.

As to `CC1=C/C(=N\OS(=O)(=O)c2ccccc2)C=CC1=O`, the Potency was 2.24 µM (active).

Turning to `CN(C)CCCN(C(=O)c1ccc(S(=O)(=O)N2CCCc3ccccc32)cc1)c1nc2ccc(F)cc2s1`, the Potency entry is “inactive”.

In the case of `CC(=O)c1nn(-c2ccc(OC(F)(F)F)cc2)nc1Nc1ccccc1`, the Potency result was “inactive”.

On to `COC(=O)c1ccccc1NC(=O)Cc1ccccc1OC`, for which the Potency result was “inactive”.

For `Cc1cccc(N2CCN(c3ccc(C(=O)O)cc3NC(=O)c3ccccc3F)CC2C)c1` (centres undefined), the Potency entry is “inactive”.

As for `Cc1c(Cl)cccc1NC(=O)CSc1ccc(-c2cccnc2)nn1`, the Potency entry was “inactive”.

Take `Cc1ccc(-c2nn(-c3ccccc3)cc2/C=C2\SC(=S)N(CCCCCC(=O)O)C2=O)o1`: the Potency was 12.6 µM (active).

In the case of `CC(=O)c1ccc(NC(=O)CSc2c(C(C)C)cnc3c2c(=O)n(C)c(=O)n3C)cc1`, the Potency result was “inactive”.

In the case of `COC(=O)c1cc(C(=O)N(Cc2ccccc2)c2ccccn2)cc([N+](=O)[O-])c1`, the Potency entry was “inactive”.

As to `COc1ccc(CN(C)C(=O)c2cc(-c3ccc(C)cc3C)nc3ccccc23)c(OC)c1OC`, the Potency result is “inactive”.

As to `Cc1c2cnn(-c3ccccc3)c(=O)c2c(C)n1C(C)C(=O)Nc1ccc(Br)cc1F` (centres undefined), the Potency entry is “inactive”.

On to `N#CC1=C(N)C(C#N)(C#N)[C@H](c2ccsc2)[C@H]2COCC=C12`, for which the Potency is 12.6 µM (active).

Regarding `Cc1ccc(C)c(Nc2nnc(-c3ccc(C)c(S(=O)(=O)N4CCCCC4)c3)c3ccccc23)c1`, the Potency entry is “inactive”.

Turning to `COc1ccc(CCNC(=O)CCCCn2c(=O)c3ccccc3n(Cc3ccccc3C)c2=O)cc1OC`, the Potency result was “inactive”.

For the molecule `COc1ccc(C2NC(=O)c3ccccc3N2)cc1` (centres undefined), the Potency result is “inactive”.
